Rows were chosen to be rich in hits. Some 2.2% of all compounds tested hit in one or more screens of this group.
Nox1 inhibitor – blocks human NADPH oxidase 1 activity | HT29 cells, luminol chemiluminescence ROS | inhibition, % at 6.7 µM | 0.81% of 16,000 active | AID 1792
Target sequence (Q9Y5S8 whole entry, looked up): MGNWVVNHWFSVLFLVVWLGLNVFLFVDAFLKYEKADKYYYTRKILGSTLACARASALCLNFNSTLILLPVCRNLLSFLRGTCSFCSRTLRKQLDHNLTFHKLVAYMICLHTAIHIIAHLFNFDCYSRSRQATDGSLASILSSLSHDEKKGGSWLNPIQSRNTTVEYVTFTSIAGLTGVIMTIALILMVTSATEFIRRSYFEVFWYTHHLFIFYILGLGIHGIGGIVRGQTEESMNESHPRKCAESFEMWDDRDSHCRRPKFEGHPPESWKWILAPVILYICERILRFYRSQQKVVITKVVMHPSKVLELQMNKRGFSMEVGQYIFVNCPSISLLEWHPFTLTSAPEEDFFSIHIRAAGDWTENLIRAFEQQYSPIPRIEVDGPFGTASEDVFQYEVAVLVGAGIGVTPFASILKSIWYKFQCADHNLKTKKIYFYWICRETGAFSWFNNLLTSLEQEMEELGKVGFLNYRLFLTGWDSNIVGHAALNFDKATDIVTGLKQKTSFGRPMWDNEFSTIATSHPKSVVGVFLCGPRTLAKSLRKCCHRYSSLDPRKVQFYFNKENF
Luminol counter – counter-screen for Nox1 inhibitors: inhibitors of luminol chemiluminescence. inhibition, % at 6.7 µM. 0.4% of 16,000 active. AID 1823. HRP/luminol/H2O2 chemiluminescence counterscreen; note: reference of the scale not given here
PME-1 Maybridge – Maybridge compound blocking human PME-1. Q9Y570. AID 2291. inhibition, % at 9 µM. 0.5% of 16,000 active. recombinant PME-1, FP-Rh probe fluorescence polarization; in the data active = inhibition above about 30%
KOR antag MB – antagonists of human kappa opioid receptor OPRK1, Maybridge library | P41145 | OPRK1 cells, antagonist mode, fluorescence readout | inhibition, % at 9 µM | 0.4% of 16,000 active | AID 652031; in the data active = inhibition above about 50%
Hits are given with their value; 0 = inactive. Cut-off read from the data, not from the text of the source, unless noted: active = inhibition above about 75%; inactive = the rest.

SMILES	Nox1 inhibitor	Luminol counter	PME-1 Maybridge	KOR antag MB
CNc1ncnc(NNC(=O)Nc2ccc(OC(F)(F)F)cc2)c1[N+](=O)[O-]	0	0	0	0
Cc1[nH]c2ccccc2c1SCc1n[nH]c(=S)n1C	0	0	34	0
O=C(Oc1ccccc1)c1ccc(CS(=O)(=O)c2ccc(C(F)(F)F)cn2)o1	0	0	0	0
Nc1nc(NCc2c(Cl)cccc2Oc2ccccc2)n[nH]1	84	0	0	0
O=[N+]([O-])/C(=C\c1ccccc1)c1ccccc1	0	0	0	0
Cc1cc(NC(=O)NCCNc2ncccc2C(F)(F)F)c(C(F)(F)F)o1	0	0	0	0
CC(C)(C)c1cc2nc(C(F)(F)F)cc(NNC(=O)Nc3ccc(OC(F)(F)F)cc3)n2n1	88.1	0	0	0
COc1ccc([N+](=O)[O-])c(C=C(C#N)C#N)c1OC	0	0	0	0
COC(=O)C1CSCC/C1=N\Nc1ccc(Cl)cc1Cl (centres undefined)	0	0	0	0
COc1ccc(Cl)cc1NC(=O)Nc1ccc(N(C)C)cc1	99	0	0	0
O=C(Oc1cccc2[nH]ccc12)c1ccc(C(F)(F)F)cc1	79.5	0	0	0
O=[N+]([O-])c1cc(Br)c(Oc2cncc(Cl)c2)cc1Oc1cncc(Cl)c1	0	0	52.3	0
CN(C)c1ccc(-n2nnnc2SCc2ccc(Cl)cc2)cc1	0	0	0	59
O=c1c2c(-c3ccc([N+](=O)[O-])cc3)onc2n(-c2ccccc2)c(=O)n1-c1ccccc1	94	0	0	0
CSc1sc(C2=NNC(O)(C(F)(F)F)C2)c2c1C(=O)CCC2(C)C (centres undefined)	0	0	36	0
S=c1[nH]nc(NCCc2ccc(Cl)cc2)s1	0	0	0	0
CC(=O)N1CCC(C(=O)O/N=C(\N)c2ccc(Cl)cc2)CC1	0	0	0	126.2
CCOC(=O)c1sc(-c2csc(C)n2)nc1C	0	0	0	0
CC(=O)N1CCC(NC(=O)Oc2ccc(Cl)cc2)CC1	0	0	0	0
CCOC(=O)C(=CNc1sccc1C(=O)OC)C(=O)OCC	0	0	0	0
O=C1C=CC(=O)N1CCc1ccccc1	100	0	0	0
Nc1nc(NC2CCCCNC2=O)n[nH]1 (centres undefined)	92	0	0	0
CC(=O)Oc1ccc(OC(C)=O)c2c1[C@@H]1C=C[C@H]2CC1	81	0	0	0
COc1cc(-c2n[nH]c(=S)n2-c2ccccc2Cl)cc(OC)c1OC	0	95	0	0
O=c1c(C=Nc2ccccc2)c(Nc2ccccc2)[nH]n1-c1ccccc1	0	0	84	0
SMILES	Nox1 inhibitor	Luminol counter	PME-1 Maybridge	KOR antag MB
O=C(CSc1c(F)c(F)c(F)c(F)c1F)Nc1ccc(C2SCCS2)cc1	0	0	147	0
Cc1c(C(=O)NCCNc2ccc(C(F)(F)F)cc2[N+](=O)[O-])cnn1-c1ccc(F)cc1	0	0	0	0
COc1ccc(/C(C#N)=C/c2cnc(-c3ccccc3)[nH]2)cc1	0	0	50	0
Nc1nnc(Sc2cc3c(cc2[N+](=O)[O-])C(=O)NC3=O)s1	76	0	0	0
COC(=O)c1sccc1N/N=C/c1c(F)cccc1Cl	0	0	0	0
C1CCN(c2nn[nH]n2)CC1	0	0	0	0
CCOC(=O)CSc1c(C)[nH]c2ccccc12	0	0	0	0
Cn1c(=O)c2cc3cc(Cl)ccc3nc2c2c(=O)n(-c3ccccc3)c(=O)n(-c3ccccc3)c21	0	0	0	70
Clc1ccc(-c2cnc3ccccc3n2)cc1Cl	0	0	0	0
O=[N+]([O-])c1ccc(Oc2c(Cl)cccc2Cl)cc1	0	0	0	0
CCOC(=O)CCc1ccc2c(c1)NC(c1cccc([N+](=O)[O-])c1)O2 (centres undefined)	96	0	0	0
O=C1c2cccc3c([N+](=O)[O-])ccc(c23)C(=O)N1Cc1cccnc1	0	0	33	0
O=C(NNc1cc(Cl)cc(Cl)c1)c1ccc(F)cc1F	0	76	0	0
Cc1noc(C)c1NC(=O)NCCN1CCN(Cc2ccccc2)CC1	0	0	0	0
Cc1cc(C)n(NC(=S)NCc2cccs2)c(=O)c1C#N	0	0	0	0
O=C(NC1CCN(C(=O)c2ccco2)CC1)C1CCC1	0	0	0	0
CCOC(=O)C1CCN(Cc2cccc(NC(=O)c3ccco3)c2)CC1	0	0	0	56
Cc1cc(-n2c(=S)[nH]c3sc(C)c(C)c3c2=O)n(-c2ccccc2)n1	0	0	0	0
COc1ccc(Cl)cc1NCCN=Cc1cccc(OC)c1O	0	0	0	0
Cc1c(C#N)c(=O)[nH]c2ccccc12	0	0	0	0
Cc1ccc(SC#N)c(N)n1	100	0	0	0
